Measured values published in ChEMBL document CHEMBL4513216, “Probing the Open Global Health Chemical Diversity Library for Multistage-Active Starting Points for Next-Generation Antimalarials” (ACS Infect Dis, 2020).
Screen size: about 69,000 compounds; about 8,600 (12%) showed an effect of 50% or more. This excerpt belongs to a sample that is enriched for strong results.

test system: Plasmodium berghei; assay: Screen against P. berghei liver stage (PbLuc), transformed with Luciferase, at 10uM; format: functional, HepG2; settings: tested at 10 uM

`COc1ccc2c(c1)CN(CC(=O)NC1CCCC1)CC2` was tested. Which INHIBITION did it give?
The INHIBITION was -2.48%.

With `CCCN1C(=O)c2ccccc2C1OC` (stereo unspecified) as the compound, how does the INHIBITION read?
Its INHIBITION is 28.7%.

How did the INHIBITION turn out when `N#Cc1ccccc1OCCN1CCn2c(nnc2C2CC2)C1` was run?
Its INHIBITION is 39.5%.

With `CC(C)CCN1C[C@@H]2C[C@H](C(=O)Nc3cccnc3)[C@H](C1)O2` as the compound, how does the INHIBITION read?
The INHIBITION was 41.6%.

With `O=S(=O)(Cc1ccccc1)c1nnc(N2CCCC2)s1` as the compound, how does the INHIBITION read?
Its INHIBITION is 53.8%.

For `CN1CCOC(CN(C(=O)CN2CCCC2=O)c2nccs2)C1` (stereo unspecified), which INHIBITION is on record?
The INHIBITION was 48.1%.

For `O=C(CNc1ccc(OC2CCOC2)cc1)NCc1cccs1` (stereo unspecified), which INHIBITION is on record?
Its INHIBITION is 59.8%.

Which INHIBITION does the source give for `COc1ccc(N2CCN(C(=O)OC(C)(C)C)C(C(=O)O)C2)cc1` (stereo unspecified) here?
The INHIBITION was 2.55%.

Which INHIBITION does the source give for `CCCc1nc(C)c(CNc2nc(C)nc3onc(C)c23)s1` here?
Its INHIBITION is 81.4%.

How did the INHIBITION turn out when `COCCC(=O)N1CCCC1c1nccnc1Nc1ncccn1` (stereo unspecified) was run?
The INHIBITION was 33.7%.

Which INHIBITION does the source give for `NCCC(=O)NCC1(O)CCCN(c2ccnc3cccnc23)C1` (stereo unspecified) here?
The INHIBITION was 29.4%.

For `O=C(C1=CCCC1)N1C[C@H]2CCC[C@@]2(COCc2ccncc2)C1`, which INHIBITION is on record?
Its INHIBITION is 47.9%.

With `O=C(c1cccc(S(=O)(=O)NC[C@@H]2C[C@H](F)CN2)c1)N1CCCCC1` as the compound, how does the INHIBITION read?
The INHIBITION was 46.1%.

`Cc1cnc(C(=O)N2CCCn3c(nc(CN(C)C)cc3=O)C2)cn1` was tested. Which INHIBITION did it give?
Its INHIBITION is -10.3%.

With `NCc1cnn(-c2ccccc2C(=O)NCCc2ccccn2)c1` as the compound, how does the INHIBITION read?
The INHIBITION was 24.4%.

`CC(C)(C)OC(=O)N1CCCc2ccc(NCc3ncc[nH]3)cc21` was tested. Which INHIBITION did it give?
The INHIBITION was 51.8%.

With `CCc1ccc(NC(=O)N2C[C@@H]3C[C@H](C(=O)N4CCCC4)[C@H](C2)O3)cc1` as the compound, how does the INHIBITION read?
Its INHIBITION is 45.4%.

How did the INHIBITION turn out when `CCCSCC(=O)NCc1cccc(CN(C)CC)c1` was run?
Its INHIBITION is 39.8%.

With `COc1ccc(CNCC(C)Oc2ccccn2)cc1Cl` (stereo unspecified) as the compound, how does the INHIBITION read?
Its INHIBITION is 17%.

With `Cc1ccc(C(=O)N2C[C@@H]3CCCO[C@@H]3[C@H](N3CCCC3)C2)cn1` as the compound, how does the INHIBITION read?
Its INHIBITION is 30.5%.

With `Cc1nccc(C2CN(S(=O)(=O)N(C)C)C2)n1` as the compound, how does the INHIBITION read?
The INHIBITION was -3.02%.

Which INHIBITION does the source give for `N#Cc1ccc(S(=O)(=O)Nc2cnn(C3CCOCC3)c2)cc1` here?
Its INHIBITION is 5.51%.

`Cc1nccn1CCC(=O)N1CCC2(CCC(=O)N(CC3CC3)C2)CC1` was tested. Which INHIBITION did it give?
The INHIBITION was 42.5%.

`CC(=O)N1CCC2(CC1)COCCN2CCN(C)C` was tested. Which INHIBITION did it give?
The INHIBITION was -8.94%.

For `CCN(Cc1noc(CC(C)C)n1)Cc1cccc(F)c1O`, which INHIBITION is on record?
The INHIBITION was 45.2%.

How did the INHIBITION turn out when `Cn1nccc1-c1ccc2nc(C3CCN(CC4CC4)CC3)nn2c1` was run?
The INHIBITION was 38.2%.

How did the INHIBITION turn out when `COc1ccc(Cl)cc1C(=O)N(C)Cc1cc(C)on1` was run?
Its INHIBITION is -4.16%.

How did the INHIBITION turn out when `Cc1ccccc1-c1csc2c(=O)[nH]c(N3CCCC(C(=O)O)C3)nc12` (stereo unspecified) was run?
The INHIBITION was 52.5%.

How did the INHIBITION turn out when `CN(C)CCOCc1cncc2c1CCN(Cc1ccccn1)C2` was run?
Its INHIBITION is -8.51%.

How did the INHIBITION turn out when `NCc1cccc(-c2cccnc2C(=O)NCCN2CCCC2)c1` was run?
Its INHIBITION is -8.58%.

How did the INHIBITION turn out when `Cc1nccc([C@@H]2C[C@@H]3CCN(S(=O)(=O)N(C)C)C[C@H]3O2)n1` was run?
Its INHIBITION is 26.3%.

With `Cc1nc(C)c(C(=O)N2CCCC(C(=O)c3nccn3C)C2)s1` (stereo unspecified) as the compound, how does the INHIBITION read?
Its INHIBITION is 36.6%.

With `CC(C)N(C)CC(=O)Nc1nccn1Cc1ccccc1Cl` as the compound, how does the INHIBITION read?
Its INHIBITION is -11.9%.

Which INHIBITION does the source give for `CN(CC(=O)Nc1ccncc1)C1CCCN(c2cccnn2)C1` (stereo unspecified) here?
Its INHIBITION is 4.52%.

For `CC(C)c1nnc2n1CCN(C(=O)c1cnc(C3CC3)s1)C2`, which INHIBITION is on record?
The INHIBITION was 43.1%.

With `Cn1nccc1CN1CCOC(c2cccc(-c3cncnc3)n2)C1` (stereo unspecified) as the compound, how does the INHIBITION read?
Its INHIBITION is 16.55%.

With `O=C(NCCO)Nc1ccc(Cl)cc1-n1cccc1` as the compound, how does the INHIBITION read?
Its INHIBITION is -6.91%.

Which INHIBITION does the source give for `CCC(=O)Nc1nnc(CCOc2ccc(OC)cc2)s1` here?
The INHIBITION was 40%.

Which INHIBITION does the source give for `CN1CCN(C=C2N=C(c3cc(-c4ccc(F)cc4)n[nH]3)ON2)CC1` here?
The INHIBITION was 50.5%.

How did the INHIBITION turn out when `C=C(C)COc1cccc(CNCCc2nc(N)cc(O)n2)c1` was run?
The INHIBITION was 52.6%.

How did the INHIBITION turn out when `CCc1nc(N2CCC3(CCC(=O)N(CCCO)C3)CC2)no1` was run?
Its INHIBITION is 35.6%.

For `CN(C)S(=O)(=O)N1C[C@H]2CC[C@@H](C1)N(Cc1cccc(C#N)c1)C2`, which INHIBITION is on record?
The INHIBITION was -6.88%.

How did the INHIBITION turn out when `CCc1ccc(C2CCCCCN2C(=O)CNC(=O)NC2CC2)o1` (stereo unspecified) was run?
Its INHIBITION is 68%.

Which INHIBITION does the source give for `CSCc1cccc(S(=O)(=O)N2CCC(C)CC2)c1` here?
The INHIBITION was 32.4%.

Which INHIBITION does the source give for `Cc1n[nH]c(C)c1Sc1ccccc1NC(=O)N1CCCC(C(N)=O)C1` (stereo unspecified) here?
Its INHIBITION is -24%.

`Cc1cccc(OCC2CCCN(C(=O)CCn3ccccc3=O)C2)c1` (stereo unspecified) was tested. Which INHIBITION did it give?
Its INHIBITION is -10.2%.

Which INHIBITION does the source give for `C=C(C)COc1ccccc1C(=O)NCCc1cc(O)nc(C)n1` here?
The INHIBITION was 41.3%.

Which INHIBITION does the source give for `Cc1cnc(C(=O)NCC2CCOc3ccccc3C2)cn1` (stereo unspecified) here?
Its INHIBITION is 24.4%.

`CN(C)CCNC(=O)c1sccc1N(C)S(=O)(=O)c1ccc(Cl)cc1` was tested. Which INHIBITION did it give?
The INHIBITION was 54%.

Which INHIBITION does the source give for `COCCN1C[C@@H]2CN(Cc3ccsc3)CCC[C@]2(C(=O)O)C1` here?
The INHIBITION was 3.47%.

`CCCOc1ccc(CNCCn2cccn2)cc1` was tested. Which INHIBITION did it give?
The INHIBITION was 30.5%.

Which INHIBITION does the source give for `OCC1CCCCN1CCn1ccnc1-c1nc2ccccc2[nH]1` (stereo unspecified) here?
Its INHIBITION is 38.8%.

How did the INHIBITION turn out when `Cc1ccc(C2CN(CCCC#N)CCO2)c(C)c1` (stereo unspecified) was run?
The INHIBITION was -3.47%.

With `Cc1cnc(N2C[C@H]3CCN(CC4CC4)C[C@H]3C2)nc1` as the compound, how does the INHIBITION read?
The INHIBITION was -21.7%.

How did the INHIBITION turn out when `CN(Cc1ccccc1OC(F)(F)F)C(=O)C1CC1` was run?
The INHIBITION was 82.7%.

With `Cc1nc(CN2CCCC2c2noc(C3CC3)n2)oc1C` (stereo unspecified) as the compound, how does the INHIBITION read?
Its INHIBITION is 49.35%.
